Results on 14 molecules are retold here after PubChem BioAssay (NCATS).

Inconclusive results are not listed. Values without a mark were called inactive. The source made the active and inactive calls. Calls follow the shape of the dose curve; as a rule, active = well fitted curve in the direction sought with a large enough effect; inconclusive = small, poorly fitted or top-dose-only effect, or another doubt; inactive = no such curve, though single readings can be large; an effect the other way counts as inactive or inconclusive.

In one test the test system is CRL-7250. Kind of test: Cytotoxic Profiling of Annotated Libraries Using Quantitative High-Throughput Screening (AID 1296008). Also: nearly all actives have a fitted effect of over 60% in size. Also: potency is read from the fitted curve at half-maximal effect. As to max response: % is scaled to controls: 0 for no effect and ±100 for the full control effect. Particulars: Five cell lines viability, CellTiter-Glo ATP luminescence, 48-72 h; max response: stronger effect = lower value. Put shortly:
(§1)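 Compounds were pin-transferred onto cells and incubated 48 or 72 hr at 37 degree Celsius, 95% humidity. CellTiter-Glo was added, plates sat 10 min at room temperature, then ATP-coupled luminescence was imaged as the viability read-out.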
For orientation: In ATP-based viability assays light output follows the ATP content of the culture.

The next test deals with KB-3-1. The description is as above. The following applies: Five cell lines viability, CellTiter-Glo ATP luminescence, 48-72 h; max response: stronger effect = lower value. The gist of the method: as §1
Another test concerns C33A. As to the kind of experiment: Primary qHTS to identify gynecologic anti-cancer compounds using libraries of approved drugs and bioactive compounds (AID 1345084). Also: nearly all actives have a fitted effect of over 55% in size. Also: potency is read from the fitted curve at half-maximal effect. The following applies: Gynecologic cancer cell panel viability, ATPlite luminescence, 48 h; series mostly up to 57.5 µM. The gist of the method:
(§2)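 Five-point cytotoxicity, 48 h drug exposure at 37 C, 5% CO2, on cells seeded 16 h beforehand. ATP content read by ATPlite luminescence.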
For orientation: qHTS replaces the single test concentration by a dilution series.

In a further test the test system is CAOV3. The test is described as above. The following applies: Gynecologic cancer cell panel viability, ATPlite luminescence, 48 h; series mostly up to 57.5 µM. The gist of the method:
as §2

In another test the test system is CASKI. The test is described as above. Particulars: Gynecologic cancer cell panel viability, ATPlite luminescence, 48 h; series mostly up to 57.5 µM. The gist of the method:
as §2

Another test relates to Es-2. The test is described as above. The following applies: Gynecologic cancer cell panel viability, ATPlite luminescence, 48 h; series mostly up to 57.5 µM. The gist of the method: as §2
In another test the test system is HeLa. Described as above. Particulars: Gynecologic cancer cell panel viability, ATPlite luminescence, 48 h; series mostly up to 57.5 µM. The gist of the method:
as §2

The next test deals with Hek293T. The test is described as above. The following applies: Gynecologic cancer cell panel viability, ATPlite luminescence, 48 h, control line for the selectivity index; series mostly up to 57.5 µM. The gist of the method:
as §2

A further test concerns JEG-3. Described as above. Particulars: Gynecologic cancer cell panel viability, ATPlite luminescence, 48 h; series mostly up to 57.5 µM. Put shortly: as §2
For another test, the system named is OV90. The description is as above. The following applies: Gynecologic cancer cell panel viability, ATPlite luminescence, 48 h; series mostly up to 57.5 µM. The gist of the method:
as §2

In a further test the test system is PA-1. The description is as above. Particulars: Gynecologic cancer cell panel viability, ATPlite luminescence, 48 h; series mostly up to 57.5 µM. The gist of the method:
as §2

In test [1] the test system is NIH3T3. As to the kind of experiment: Cytotoxic Profiling of Annotated Libraries Using Quantitative High-Throughput Screening (AID 1296008). Also: nearly all actives have a fitted effect of over 60% in size. Also: potency is read from the fitted curve at half-maximal effect. As to max response: % is scaled to controls: 0 for no effect and ±100 for the full control effect. Particulars: Five cell lines viability, CellTiter-Glo ATP luminescence, 48-72 h; max response: stronger effect = lower value. The gist of the method:
as §1

The test system of another test is HEK293. The test is described as above. Particulars: Five cell lines viability, CellTiter-Glo ATP luminescence, 48-72 h; max response: stronger effect = lower value. The gist of the method:
as §1

Test [2] has as its system HaCat. The description is as above. Particulars: Five cell lines viability, CellTiter-Glo ATP luminescence, 48-72 h; max response: stronger effect = lower value. Put shortly:
as §1

Test [3] concerns HACAT. As to the kind of experiment: qHTS assay to identify novel small-molecules to repurpose for Merkel cell carcinoma treatment (AID 1296009). Also: nearly all actives have a fitted effect of over 60% in size. The following applies: MCC and control cell lines, CellTiter-Glo viability, 72 h; at 44.8 µM (top of the series) unless noted. Put shortly: (§3)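 Luminescence from CellTiter-Glo, read 10 min after addition at room temperature, reported viability following a 72 hr, 37 degree celsius treatment with NPC or MIPE compounds in titration; values normalized to plate controls.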

Test [4] relates to NIH3T3. The description is as above. Particulars: MCC and control cell lines, CellTiter-Glo viability, 72 h; series mostly up to 44.8 µM. Put shortly:
as §3

For `Cn1ncc2cc(-c3cnc(N)c(Cl)c3N3CCC4(CCNC4=O)CC3)ccc21`, the result in the test with CRL-7250 and in the test on KB-3-1 was inactive. Also, the Potency result in the test with C33A, in the test on CAOV3, in the test on CASKI, with Es-2, in the test on HeLa and in the test with Hek293T was “inactive” throughout. For the same molecule, the Potency result with JEG-3, with OV90 and in the test on PA-1 was “inactive” in each case.

`CCn1c(=O)c(-c2ccc(Cl)cc2Cl)cc2cnc(Nc3ccc(N4CCNCC4)c(F)c3)nc21`: the Potency is 1.16 µM (active) with CRL-7250 and 1.03 µM (active) in the test with NIH3T3 [1]. The Potency result in the test with C33A, in the test with CAOV3, in the test on CASKI, in the test on Es-2, in the test with Hek293T and in the test on JEG-3 was “inactive” each time. The Potency entry in the test on OV90 and with PA-1 was “inactive” each time.

For the molecule `COc1cccc(-c2cn(-c3ccc(CCN4CCC(O)CC4)cc3)c3ncnc(N)c23)c1`, the Potency in the test on HEK293 was 8.2 µM (active); in the test on HaCat [2] it was 5.17 µM (active); in the test with NIH3T3 [1], 1.3 µM (active); in the test with CAOV3, 14.1 µM (active); in the test on OV90, 28.2 µM (active); in the test with PA-1, 12.6 µM (active).

Turning to `CNC(=O)COC(=O)N1CCC(CCc2ccc(Cl)cc2)CC1`, in the test with HEK293, the Potency is 14.6 µM (active). In addition, the molecule was called inactive in the test with HaCat [2] and with HACAT [3]. The max response in the test with NIH3T3 [1] is -13%. Further, the Potency entry in the test on C33A, with CAOV3, in the test on CASKI, in the test on Es-2, with HeLa and in the test with Hek293T was “inactive” each time. For the same molecule, the Potency entry in the test on JEG-3, with OV90 and with PA-1 was “inactive” each time.

On to `OC(c1ccc(-c2ccc(CN3CCN(Cc4ccncc4)CC3)cc2)c(F)c1)(C(F)(F)F)C(F)(F)F`, for which the Potency in the test with HEK293 is 5.17 µM (active). Besides, the max response with HaCat [2] was -9.47%; in the test with NIH3T3 [1], -11.3%. The Potency entry in the test on C33A, in the test with CAOV3, in the test on CASKI, in the test with Es-2, with HeLa and in the test with Hek293T was “inactive” each time. The Potency entry with JEG-3 and in the test on OV90 was “inactive” each time.

In the case of `C/C(=N\N=C(N)N)c1cc(NC(=O)CCCCCCCCC(=O)Nc2cc(/C(C)=N/N=C(N)N)cc(/C(C)=N/N=C(N)N)c2)cc(/C(C)=N/N=C(N)N)c1`, the Potency in the test on HEK293 was 7.31 µM (active). Besides, the result in the test with HaCat [2] and with HACAT [3] was inactive. The max response with NIH3T3 [1] was 0.565%. Further, the Potency result with CASKI, with HeLa, in the test on Hek293T and in the test on JEG-3 was “inactive” in each case.

For the molecule `COc1ccc(CN2CCN(C(=O)CCNC(=O)c3ccc(C(C)(C)C)cc3)CC2)cc1`, the Potency in the test on HEK293 is 7.31 µM (active). The max response with HaCat [2] was 3.77%; in the test with NIH3T3 [1], 3.24%. In addition, the Potency result with CAOV3, with CASKI, in the test with Es-2, with HeLa, in the test on JEG-3 and in the test on OV90 was “inactive” in each case.

On to `COc1ccc2c(c1)C(C(=O)N(Cc1ccc(N(C)C)cc1)c1ccc(C(C)C)cc1)CCC2` (centres undefined), for which, in the test with HEK293, the Potency is 11.6 µM (active). In addition, the max response was -43.6% in the test with HaCat [2] and 3.67% with NIH3T3 [1]. Further, the Potency entry in the test with C33A, in the test with CASKI, in the test with Es-2, in the test with HeLa, in the test on Hek293T and in the test on JEG-3 was “inactive” each time. Moreover, the Potency result with OV90 and with PA-1 was “inactive” in each case.

With `CC(=O)O[C@H]1C[C@H](OC(C)=O)[C@]2(C)[C@H](CC[C@@]34O[C@@H]3C3=C(C)C(=O)O[C@@H]3C[C@H]42)C1(C)C`, the Potency in the test with HEK293 was 5.63 µM (active). Besides, the call in the test with HaCat [2] was inactive. The max response in the test with NIH3T3 [1] is -18%. Also, in the test with HACAT [3], the outcome was “inactive [at 17.4 µM]”. Besides, the Potency entry in the test with C33A, in the test with CASKI, in the test on Es-2, with HeLa, with Hek293T and with JEG-3 was “inactive” throughout. The Potency entry in the test on OV90 and in the test with PA-1 was “inactive” each time.

Turning to `Cc1cc(-c2cnc(N)c3c(-c4ccc5scnc5c4)csc23)n(C)n1`, the results for the Potency in the test with HEK293 and with NIH3T3 [1] were 8.2 µM (active) and 11.6 µM (active), respectively. In addition, the max response in the test on HaCat [2] is -13.1%. The Potency entry in the test on CAOV3, with CASKI, in the test with Es-2, with HeLa, in the test on Hek293T and in the test on JEG-3 was “inactive” each time. Also, in the test with PA-1, the Potency result is “inactive”.

Regarding `O=C(Nc1ccc(CN2CCOCC2)cc1)c1ccc(-c2cccc(Cl)c2)o1`, the Potency in the test on HEK293 was 9.2 µM (active). Besides, the max response in the test with HaCat [2] was -23.4%; with NIH3T3 [1], 1.97%. The Potency result with C33A, in the test on CAOV3, in the test with CASKI, in the test on Es-2, in the test on HeLa and in the test with Hek293T was “inactive” in each case. Moreover, in the test on JEG-3, the Potency entry is “inactive”.

On to `C=C1C(=O)O[C@@H]2/C=C(\CO)CC/C=C(/C=O)C[C@@H](O)[C@@H]12`, for which the Potency is 8.2 µM (active) in the test on HEK293; 18.4 µM (active) with HaCat [2]; 16.4 µM (active) with NIH3T3 [1]; 31.6 µM (active) in the test on Es-2; 28.2 µM (active) in the test on Hek293T. Further, the Potency entry in the test on CASKI, in the test on HeLa and in the test with JEG-3 was “inactive” each time.

As to `O=C(O)c1ccc(N2C(=O)/C(=C/c3ccc(-c4ccc([N+](=O)[O-])cc4)o3)C=C2c2ccccc2)cc1`, the max response with HEK293 was -3.48%. The molecule was called inactive with HaCat [2] and in the test with HACAT [3]. Besides, the Potency entry with C33A, with CAOV3, in the test on CASKI, with Es-2, in the test with HeLa and in the test on Hek293T was “inactive” throughout. The Potency result in the test on JEG-3, with OV90 and with PA-1 was “inactive” in each case.

As for `CC1CCCC(O)CCC/C=C/c2cc(OS(=O)(=O)O)cc(O)c2C(=O)O1` (centres undefined), the max response with HEK293 is -20.5%; with HaCat [2], 0.348%. For the same molecule, the outcome in the test with NIH3T3 [1] was inactive. Also, the Potency entry in the test on NIH3T3 [4], in the test on C33A, with CAOV3, in the test on CASKI, with Es-2 and with HeLa was “inactive” throughout. Moreover, the Potency result with Hek293T, in the test with JEG-3, with OV90 and in the test with PA-1 was “inactive” each time.
